Experimental data: ChEMBL document CHEMBL3988442, “University of Dundee, Small-Polar-MMV Screening Library” (2021)

The compounds below were run against AMP-activated protein kinase, AMPK (Homo sapiens) (UniProt P54646+O43741+P54619+Q9UGJ0+Q9Y478+Q13131+Q9UGI9) (assay: AMP-dependent Kinase enzyme assay. An in vitro enzyme assay that detects ADP turnover that is directly proportional to AMPK activity. This uses naive AMPK that is activated during the assay with MK-8722). Details: 30 µM.
Format: functional
Set-up: scale not given: direction of the effect not stated beside the values
Work on `CCc1nnc(CS(=O)(=O)c2ccc(C)c(C)c2)n1C` yielded a Percent Effect of 9.9%. `CCN(Cc1ccccn1)C1CCN(c2ccccc2)C1=O` (stereo not given) was tested, and the Percent Effect was -6.67%. Compound `Nc1nc(CC(=O)N2CCCC(CCc3cccc(F)c3)C2)cc(=O)[nH]1` (stereo not given) has a Percent Effect of -9.77%. `CN(Cc1nc(C2CC2)no1)C1CCS(=O)(=O)C1` (stereo not given) gave a Percent Effect of 2.02%. Compound `CC1CCN(CCNC(=O)c2sccc2C2CC2)CC1` has a Percent Effect of 5.67%. Compound `Cc1nccn1CCN(C)C(=O)c1cn(CC2CCCCC2)nn1` has a Percent Effect of 9.45%. For `Cc1cc(C)n2cc(CN3CCC(N4CCN(C)C4=O)CC3)nc2n1`, the Percent Effect was 5.03%. `CC1(NC(=O)CNC(=O)C(C)(C)C)CCc2ccccc2C1` (stereo not given) gave a Percent Effect of 7.71%. `CN1CCCC(c2nccnc2-c2cccc(C(F)(F)F)c2)C1` (stereo not given) showed a Percent Effect of 26.4%. For `Cc1c(C(=O)N(C)c2ccccc2)cccc1N(C)S(C)(=O)=O`, the Percent Effect was 12%. With `CCc1ccc2nc(C)cc(C(=O)NC3CCC(=O)N(C)C3)c2c1` (stereo not given) the Percent Effect was -7.18%. Compound `Fc1ccc(OCCCNC2=NCCN2)cc1` has a Percent Effect of -0.85%. Work on `CC(=O)N[C@H]1CCO[C@@H](c2cccc(NC(=O)c3cccc(F)c3)c2)C1` yielded a Percent Effect of 6.73%. `CCOc1cc(Cl)ccc1CNC(=O)c1ccc(=O)n(C)c1` gave a Percent Effect of 10.5%. With `OCCC1CCN(c2ccnc3ccsc23)C1` (stereo not given) the Percent Effect was 1.38%. `NC1CCCc2c1cnn2-c1cc(F)cc(F)c1` (stereo not given) gave a Percent Effect of 10.6%. For `COc1ccc(-c2cc(C3CC3)c(C#N)c(N)n2)cc1F`, the Percent Effect was 9.02%. For `CCC(CNC(=O)CCn1cncn1)N1CCc2ccccc2C1` (stereo not given), the Percent Effect was 1.86%. `C[C@@H]1CN(CC(=O)NCc2ccccn2)C[C@]1(C)O` gave a Percent Effect of 8.43%. In the case of `Cc1ccc2ncccc2c1CN1CC[C@H](N(C)C)[C@H](CCC(=O)O)C1`, the Percent Effect is reported as -2.6%. `Nc1nc(O)cc(N2CCC(c3cc(Cc4ccccc4)n[nH]3)CC2)n1` was tested, and the Percent Effect was -82.1%. With `CNc1nc(C(=O)NCC2CCOc3ccccc3C2)cs1` (stereo not given) the Percent Effect was 1.74%. Work on `Cc1cc(C)c(C(=O)N2CCC3(CCCNC3)C2)cc1C` (stereo not given) yielded a Percent Effect of 7.09%. `Cc1noc(C)c1CCCNC(=O)Nc1ccc2c(c1)CC(=O)N2` gave a Percent Effect of 33.6%. With `COC(=O)CC1CSCCN1C(=O)CCc1c(C)nn(C)c1C` (stereo not given) the Percent Effect was 5.71%. `Cc1nc(C)c(C(=O)N2C[C@@H](C(=O)O)[C@H](C3CC3)C2)s1` showed a Percent Effect of 7.29%. For `COc1cccc(O[C@H]2CCN(c3nc(C)cc(C)n3)CC[C@@H]2O)c1`, the Percent Effect was 1.31%. `Cc1ccc(OCc2occc2C(=O)N2C[C@@H]3[C@@H](CN(C)C)[C@@H]3C2)cc1` showed a Percent Effect of 14%. Compound `Cn1cc(N2CCN(c3ccc(C#N)cc3F)CC2=O)cn1` has a Percent Effect of 0.0438%. Compound `COc1ccc(C)nc1NC(=O)Cc1c(C)nn(C)c1C` has a Percent Effect of 2.12%. `C/C(Cl)=C/CNC(=O)[C@H]1CC[C@]2(CC1)CN(C)C(=O)c1ccccc1O2` was tested, and the Percent Effect was 7.27%. With `COc1cccc(CN(C)Cc2c(C)noc2C)c1OC` the Percent Effect was 18.1%. `CS(=O)(=O)N1CCCC(c2cccc(-c3ccccc3F)n2)C1` (stereo not given) was tested, and the Percent Effect was 12.2%. Work on `O=C(NCCc1cc(N2CCOCC2)nc(NC2CC2)n1)C1CCCO1` (stereo not given) yielded a Percent Effect of -0.703%. `CCOc1ccc(Cl)cc1CCNC(=O)Cn1nc(C)ccc1=O` showed a Percent Effect of 5.21%. In the case of `CN(C)c1nc2sc(C(=O)N3CCN(C(=O)OC(C)(C)C)CC3)cc2s1`, the Percent Effect is reported as 63.5%. `FC(F)(F)c1nc(NC2CCc3ncnn3C2)c2ccccc2n1` (stereo not given) gave a Percent Effect of -0.0839%. Compound `COc1c(F)cc(-c2cccc3c2OC(CN)C3)cc1F` (stereo not given) has a Percent Effect of -4.2%. In the case of `OC1CCCN(Cc2cn(CC3CCN(C4CCSCC4)CC3)nn2)C1` (stereo not given), the Percent Effect is reported as 8.15%. For `Cc1ccc(S(=O)(=O)N(CC2CCOC2)C2CC2)cc1N(C)C` (stereo not given), the Percent Effect was -15%.
